Assay results as given in PubChem BioAssay (EPA / NIEHS).
Records with an inconclusive call do not appear. The source made the active and inactive calls. How the source made its calls, unless noted: active means hit-call score of the fitted dose curve at least 0.9, where 1 is the maximum; inconclusive means response in the unintended direction; inactive means score below 0.9.

Experiments:
[1] = biological target: Bile acid receptor (Homo sapiens) (UniProt Q96RI1); assay: ATG_IR1_CIS: Attagene CIS-FACTORIAL HepG2 Assay for human Nuclear Receptor Subfamily 1 Group H Member 4 (NR1H4), IR1 submotif (AID 2282946; active means hit-call score of the fitted dose curve at least 0.9, where 1 is the maximum; inactive means score below 0.9); settings: IR1 reporter transcription, actives raise or lower the signal
In short: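 Transient MRTU transfection, HepG2; 24 h dosing; RNA → RT-PCR → 6-FAM primer extension → HpaI digest → capillary electrophoresis fluorescence. Gain/loss of signal fitted relative to DMSO.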

[2] = ATG_M_19_TRANS: Attagene TRANS-FACTORIAL HepG2 Assay for M19 Transcription Factor (Internal Marker) (AID 2282974); settings: HepG2 Attagene TRANS-FACTORIAL M19 internal marker reporter
In short: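 Fluorescence of 6-FAM-labelled reporter cDNA fragments, separated by capillary electrophoresis, served as the readout. These derived from HepG2 cells carrying transfected GAL4-UAS reporter units after 24 h dosing, with DMSO as negative control.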

[3] = ATG_GAL4_TRANS: Attagene TRANS-FACTORIAL HepG2 Assay for GAL4 (Internal Marker) (AID 2282976); settings: HepG2 Attagene TRANS GAL4 internal marker reporter
In short: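 In transfected human HepG2 liver cells dosed 24 h, GAL4 reporter mRNA serves as a baseline marker. Detection by RT-PCR with fluorescent capillary electrophoresis, activity fitted upward relative to DMSO.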

[4] = biological target: human RAR-related Orphan Receptor gamma (RORg), RORC (gene 6097) (UniProt P51449); assay: ATG_RORg_TRANS: Attagene TRANS-FACTORIAL HepG2 Assay for human RAR-related Orphan Receptor gamma (RORg) (AID 2283011)
In short: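 Reporter transcripts from a transfected RORg-GAL4 chimera in HepG2 cells were quantified 24 h after dosing by RT-PCR, 6-FAM labelling, HpaI digestion and capillary electrophoresis; increases over DMSO baseline were fitted.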

[5] = TOX21_p53_BLA_p4_viability: Viability Assessment in the Tox21 HCT-116 p53 Agonism Beta-lactamase Assay, Phase 4 (AID 2283597);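 further: hits lower the luminescence signal meaning cytotoxicity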
In short: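 Following a 16 h exposure at 37C, the treated HCT116 wells were first read for the FRET ratio. They were then lysed with CellTiter-Glo, and ATP luminescence was recorded after 30 min at room temperature.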

[6] = biological target: human Peroxisome Proliferator-activated Receptor alpha (PPARa), PPARA (gene 5465) (UniProt Q07869); assay: ATG_PPARa_TRANS: Attagene TRANS-FACTORIAL HepG2 Assay for human Peroxisome Proliferator-activated Receptor alpha (PPARa) (AID 2283001);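 on AC50: potency for gain of reporter signal over DMSO so agonist or activator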
In short: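 HepG2 cells transiently transfected with multiplexed GAL4-UAS reporter units and chimeric NR-Gal4 constructs were dosed for 24 h. Reporter mRNA was measured by RT-PCR with fluorescent labelling and capillary electrophoresis; gain of signal fitted against DMSO.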

[7] = biological target: human Peroxisome Proliferator-activated Receptor delta (PPARd), PPARD (gene 5467) (UniProt Q03181); assay: ATG_PPARd_TRANS: Attagene TRANS-FACTORIAL HepG2 Assay for human Peroxisome Proliferator-activated Receptor delta (PPARd) (AID 2283002)
In short: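 Multiplexed trans-activation format: HepG2 liver cells expressing exogenous NR-Gal4 chimeras and GAL4-UAS reporters were exposed for 24 h. Reporter mRNA was detected by RT-PCR with capillary electrophoresis fluorescence; activity fitted as gain of signal relative to DMSO.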

[8] = biological target: Peroxisome proliferator-activated receptor gamma (Homo sapiens) (UniProt P37231); assay: OT_PPARg_PPARgSRC1_0480: Odyssey Thera (OT) 8-hour Protein-Complementation Assay for Peroxisome Proliferator-activated Receptor Gamma / SRC-1 Co-activator (AID 2283387);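 further: nuclear to cytoplasmic split Venus YFP fluorescence ratio reporting PPARg SRC-1 interaction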
In short: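 Split-YFP (IFP1/IFP2) PPARg/SRC-1 reporter, HEK293T, 37 °C, 5% CO2; 8 h compound; formaldehyde fix + Draq5; high-content imaging, N/C ratio, ≥350 cells/image, positive direction vs DMSO.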

[9] = biological target: Peroxisome proliferator-activated receptor gamma (Homo sapiens) (UniProt P37231); assay: OT_PPARg_PPARgSRC1_1440: Odyssey Thera (OT) 24-hour Protein-Complementation Assay for Peroxisome Proliferator-activated Receptor Gamma/ SRC-1 Co-activator (AID 2283388);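 further: nuclear to cytoplasmic ratio of reconstituted Venus YFP fluorescence in fixed imaged cells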
In short: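 Readout is the 488 nm N/C fluorescence ratio from fixed, Draq5-stained HEK293T cells after 24 h compound exposure. Cells carried transiently transfected PPARg and SRC-1 fused to Venus fragments, transfected 48 h before treatment.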

[10] = biological target: Cellular tumor antigen p53 (Homo sapiens) (UniProt P04637); assay: TOX21_p53_BLA_p2_ratio: Tox21 HCT-116 p53 Agonism Beta-lactamase Assay, Ratio, Phase 2 (AID 2283592)
In short: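 Gain-of-signal p53 agonism was scored from the beta-lactamase FRET ratio (460/530 nm, 405 nm excitation) in HCT116 cells treated 16 h at 37C, 5% CO2, with DMSO serving as negative control and baseline.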

[11] = TOX21_p53_BLA_p3_viability: Viability Assessment in the Tox21 HCT-116 p53 Agonism Beta-lactamase Assay, Phase 3 (AID 2283593);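 further: cells exposed to compound for 16 h before reading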
In short: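 HCT-116 cells (4000/well) rested 5 h at 37C, then got DMSO compounds by pin tool (217-fold dilution) for 16 h at 37C, 5% CO2. After the bla read, CellTiter-Glo was added and luminescence read at 30 min, room temperature.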

[12] = TOX21_p53_BLA_p5_viability: Viability Assessment in the Tox21 HCT-116 p53 Agonism Beta-lactamase Assay, Phase 5 (AID 2283600)
In short: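 After the 460/530 nm beta-lactamase measurement, the wells received an ATP-detection luciferase reagent; signal was read 30 min later at RT. Compound treatment lasted 16 h on cells pre-incubated 5 h post-seeding.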

[13] = biological target: Nuclear receptor subfamily 1 group I member 3 (Homo sapiens) (UniProt Q14994); assay: ATG_CAR_TRANS: Attagene TRANS-FACTORIAL HepG2 Assay for human Constitutive Androstane Receptor (CAR) (AID 2282969); settings: HepG2 Attagene TRANS-FACTORIAL CAR reporter;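 further: activators raise reporter mRNA above DMSO so AC50 marks induction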
In short: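 HepG2 cells transiently transfected with multiplexed GAL4-UAS reporter units expressing chimeric NR-Gal4 proteins; compound exposure 24 h. Reporter mRNA measured by RT-PCR, 6-FAM labelling, HpaI digestion and capillary electrophoresis; gain-of-signal fitted against DMSO baseline.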

[14] = biological target: Oxysterols receptor LXR-beta (Homo sapiens) (UniProt P55055); assay: ATG_LXRb_TRANS: Attagene TRANS-FACTORIAL HepG2 Assay for human Liver X Receptor beta (LXRb) (AID 2282981); settings: HepG2 Attagene TRANS GAL4-LXRb reporter, mRNA
In short: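 HepG2 cells transiently transfected with multiple reporter transcription units carrying chimeric NR-Gal4 proteins acting on GAL4-UAS reporters; compound exposure 24 h. Reporter mRNA quantified by RT-PCR, 6-FAM labelling, HpaI digestion and capillary electrophoresis; gain of signal versus DMSO.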

[15] = biological target: human Thyroid Receptor alpha (THRa1), THRA (gene 7067) (UniProt P10827); assay: ATG_THRa1_TRANS: Attagene TRANS-FACTORIAL HepG2 Assay for human Thyroid Receptor alpha (THRa1) (AID 2283014)
In short: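 Transcripts from GAL4-UAS-driven reporters, measured after 24 h compound exposure by RT-PCR plus capillary electrophoresis of 6-FAM-labeled fragments, were fitted for gain of signal relative to DMSO. Cells: transiently transfected HepG2 expressing NR-Gal4 chimeras.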

[16] = biological target: human Vitamin D Receptor (VDR), VDR (gene 7421) (UniProt P11473); assay: ATG_VDR_TRANS: Attagene TRANS-FACTORIAL HepG2 Assay for human Vitamin D Receptor (VDR) (AID 2283022)
In short: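 Transactivation by an exogenous VDR-Gal4 chimera in transiently transfected HepG2 cells was measured as reporter transcript level 24 hours after chemical treatment. RT-PCR products were analysed by capillary electrophoresis and fitted in the positive direction relative to DMSO.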

[17] = TOX21_p53_BLA_p2_viability: Viability Assessment in the Tox21 HCT-116 p53 Agonism Beta-lactamase Assay, Phase 2 (AID 2283591);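 further: compound exposure lasted 16 h at 37 °C; actives lower the ATP signal meaning cytotoxicity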
In short: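 HCT-116 p53-bla cells (4000/well) rested 5 h at 37C, then received compounds in DMSO (217-fold dilution) for 16 h at 37C, 5% CO2. After the CCF4 read, CellTiter-Glo was added; ATP luminescence was read after 30 min at room temperature.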

[18] = biological target: Nuclear receptor subfamily 4 group A member 2 (Homo sapiens) (UniProt P43354); assay: ATG_NURR1_TRANS: Attagene TRANS-FACTORIAL HepG2 Assay for human Nuclear Receptor Related Protein 1 (NURR1) (AID 2282985); settings: HepG2 Attagene TRANS reporter, mRNA readout
In short: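 HepG2 cells transiently transfected with GAL4-UAS reporter units and chimeric NR-Gal4 constructs; chemical exposure 24 h. Reporter mRNA quantified by RT-PCR, fluorescent labelling and capillary electrophoresis; gain of signal fitted relative to DMSO baseline.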

[19] = biological target: Oxysterols receptor LXR-alpha (Homo sapiens) (UniProt Q13133); assay: ATG_LXRa_TRANS: Attagene TRANS-FACTORIAL HepG2 Assay for human Liver X Receptor alpha (LXRa) (AID 2282980); settings: HepG2 Attagene TRANS reporter, LXRa transactivation
In short: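 Chemical-induced reporter mRNA measured by RT-PCR with fluorescent labelling and capillary electrophoresis after 24 h dosing of transiently transfected HepG2 cells expressing exogenous NR-Gal4 chimeras; increases scored against DMSO baseline.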

[20] = ACEA_ER_AUC_viability: ACEA Biosciences xCELLigence Real-Time Cell Analysis on Estrogen Receptor Agonism for Viability (AID 2283782);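 further: continuous compound exposure with impedance area under curve over 80 h; hit means loss of impedance signal meaning reduced cell growth or viability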
In short: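 T-47D human breast cells in phenol red-free RPMI1640 with 10% charcoal-stripped FBS were dosed with an 8-point 1:4 dilution series from 100 uM top final concentration, in duplicate. Impedance-based growth was followed for 80 h; AUC analysed versus DMSO.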

Measured: AC50

Chain of human Peroxisome Proliferator-activated Receptor alpha (PPARa), PPARA (gene 5465) (Q07869 whole entry, looked up, the tested form may be a part): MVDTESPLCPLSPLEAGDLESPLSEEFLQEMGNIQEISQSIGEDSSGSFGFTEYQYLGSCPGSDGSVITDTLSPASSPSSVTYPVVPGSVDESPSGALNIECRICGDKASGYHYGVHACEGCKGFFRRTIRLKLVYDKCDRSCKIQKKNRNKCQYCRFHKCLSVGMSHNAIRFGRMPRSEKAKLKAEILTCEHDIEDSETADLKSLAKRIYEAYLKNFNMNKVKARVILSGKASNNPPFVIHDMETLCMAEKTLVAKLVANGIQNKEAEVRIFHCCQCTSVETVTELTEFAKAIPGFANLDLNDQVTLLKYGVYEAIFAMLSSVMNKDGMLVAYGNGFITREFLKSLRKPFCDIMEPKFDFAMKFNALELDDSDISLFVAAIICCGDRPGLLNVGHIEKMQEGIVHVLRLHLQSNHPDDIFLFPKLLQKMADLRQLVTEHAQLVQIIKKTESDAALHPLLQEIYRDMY
Chain of human Vitamin D Receptor (VDR), VDR (gene 7421) (P11473 whole entry, looked up, the tested form may be a part): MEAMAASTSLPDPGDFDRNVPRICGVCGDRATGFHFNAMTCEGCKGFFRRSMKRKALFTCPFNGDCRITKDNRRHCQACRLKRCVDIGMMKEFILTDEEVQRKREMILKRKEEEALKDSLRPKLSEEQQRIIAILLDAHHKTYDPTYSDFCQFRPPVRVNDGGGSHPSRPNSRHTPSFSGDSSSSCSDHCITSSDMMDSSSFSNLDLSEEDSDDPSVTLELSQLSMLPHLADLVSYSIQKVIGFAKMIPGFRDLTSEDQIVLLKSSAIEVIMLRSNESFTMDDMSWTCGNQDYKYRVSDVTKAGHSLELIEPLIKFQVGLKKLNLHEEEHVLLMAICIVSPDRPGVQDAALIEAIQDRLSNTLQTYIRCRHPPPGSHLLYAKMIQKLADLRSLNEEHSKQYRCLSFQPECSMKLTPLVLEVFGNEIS
Chain of Peroxisome proliferator-activated receptor gamma (Homo sapiens) (P37231 whole entry, looked up, the tested form may be a part): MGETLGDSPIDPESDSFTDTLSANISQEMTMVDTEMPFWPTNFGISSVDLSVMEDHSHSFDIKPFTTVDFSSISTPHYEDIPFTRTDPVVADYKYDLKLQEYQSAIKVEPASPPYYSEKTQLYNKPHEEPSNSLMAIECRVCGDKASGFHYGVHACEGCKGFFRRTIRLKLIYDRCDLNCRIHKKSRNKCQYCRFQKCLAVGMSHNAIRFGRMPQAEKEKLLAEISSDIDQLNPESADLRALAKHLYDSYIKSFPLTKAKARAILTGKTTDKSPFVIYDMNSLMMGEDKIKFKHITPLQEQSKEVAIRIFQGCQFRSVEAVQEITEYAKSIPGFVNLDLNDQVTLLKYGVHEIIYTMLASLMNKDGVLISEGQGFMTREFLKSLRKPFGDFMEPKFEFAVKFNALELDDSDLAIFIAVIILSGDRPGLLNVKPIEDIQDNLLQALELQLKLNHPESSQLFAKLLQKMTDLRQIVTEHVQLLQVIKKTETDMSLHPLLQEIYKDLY
Chain of Cellular tumor antigen p53 (Homo sapiens) (P04637 whole entry, looked up): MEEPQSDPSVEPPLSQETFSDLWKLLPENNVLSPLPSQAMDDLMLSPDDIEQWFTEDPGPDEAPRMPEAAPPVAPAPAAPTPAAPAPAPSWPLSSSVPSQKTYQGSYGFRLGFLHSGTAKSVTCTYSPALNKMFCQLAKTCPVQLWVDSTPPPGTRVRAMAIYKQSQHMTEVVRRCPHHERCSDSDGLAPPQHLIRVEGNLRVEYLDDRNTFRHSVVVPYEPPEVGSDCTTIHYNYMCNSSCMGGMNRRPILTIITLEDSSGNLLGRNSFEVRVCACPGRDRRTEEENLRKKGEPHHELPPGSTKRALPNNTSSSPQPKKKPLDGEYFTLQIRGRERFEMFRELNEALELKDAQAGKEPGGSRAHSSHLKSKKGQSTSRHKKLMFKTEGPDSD
Chain of human RAR-related Orphan Receptor gamma (RORg), RORC (gene 6097) (P51449 whole entry, looked up, the tested form may be a part): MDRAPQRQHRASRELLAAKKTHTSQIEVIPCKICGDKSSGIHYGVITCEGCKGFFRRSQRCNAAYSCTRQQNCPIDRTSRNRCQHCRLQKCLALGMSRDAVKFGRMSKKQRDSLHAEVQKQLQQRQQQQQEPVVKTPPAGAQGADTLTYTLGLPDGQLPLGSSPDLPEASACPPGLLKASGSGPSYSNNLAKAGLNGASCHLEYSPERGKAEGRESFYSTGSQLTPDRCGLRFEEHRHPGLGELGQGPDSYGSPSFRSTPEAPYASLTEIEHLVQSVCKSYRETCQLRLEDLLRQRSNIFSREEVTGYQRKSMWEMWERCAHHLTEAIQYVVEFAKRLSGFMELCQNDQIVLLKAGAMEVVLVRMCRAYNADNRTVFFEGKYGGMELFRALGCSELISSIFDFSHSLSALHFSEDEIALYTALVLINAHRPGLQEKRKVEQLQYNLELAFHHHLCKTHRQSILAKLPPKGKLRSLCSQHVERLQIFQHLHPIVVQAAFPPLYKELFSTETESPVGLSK
Chain of Oxysterols receptor LXR-beta (Homo sapiens) (P55055 whole entry, looked up, the tested form may be a part): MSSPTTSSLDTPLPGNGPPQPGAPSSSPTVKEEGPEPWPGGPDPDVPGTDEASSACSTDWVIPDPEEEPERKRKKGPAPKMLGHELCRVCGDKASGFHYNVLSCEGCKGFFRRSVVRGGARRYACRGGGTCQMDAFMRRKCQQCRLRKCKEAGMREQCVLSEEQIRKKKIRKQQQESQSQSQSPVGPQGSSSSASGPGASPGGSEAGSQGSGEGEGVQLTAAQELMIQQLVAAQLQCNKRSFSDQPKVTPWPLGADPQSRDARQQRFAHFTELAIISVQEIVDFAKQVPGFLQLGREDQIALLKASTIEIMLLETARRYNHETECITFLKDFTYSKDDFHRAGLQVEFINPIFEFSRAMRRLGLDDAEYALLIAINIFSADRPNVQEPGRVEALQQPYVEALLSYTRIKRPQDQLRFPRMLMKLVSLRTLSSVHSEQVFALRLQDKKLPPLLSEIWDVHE
Chain of Oxysterols receptor LXR-alpha (Homo sapiens) (Q13133 whole entry, looked up, the tested form may be a part): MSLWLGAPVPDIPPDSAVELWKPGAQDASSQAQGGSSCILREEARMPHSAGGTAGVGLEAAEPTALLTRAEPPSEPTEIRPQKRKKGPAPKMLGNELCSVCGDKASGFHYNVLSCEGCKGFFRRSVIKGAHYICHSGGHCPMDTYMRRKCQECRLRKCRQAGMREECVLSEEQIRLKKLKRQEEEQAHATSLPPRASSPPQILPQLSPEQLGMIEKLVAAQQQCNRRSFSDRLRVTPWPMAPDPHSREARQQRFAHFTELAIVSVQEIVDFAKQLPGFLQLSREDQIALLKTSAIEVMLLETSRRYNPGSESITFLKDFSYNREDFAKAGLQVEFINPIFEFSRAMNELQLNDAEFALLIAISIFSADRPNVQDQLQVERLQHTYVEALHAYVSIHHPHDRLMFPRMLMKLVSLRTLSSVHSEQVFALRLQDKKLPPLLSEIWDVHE
Chain of Bile acid receptor (Homo sapiens) (Q96RI1 whole entry, looked up): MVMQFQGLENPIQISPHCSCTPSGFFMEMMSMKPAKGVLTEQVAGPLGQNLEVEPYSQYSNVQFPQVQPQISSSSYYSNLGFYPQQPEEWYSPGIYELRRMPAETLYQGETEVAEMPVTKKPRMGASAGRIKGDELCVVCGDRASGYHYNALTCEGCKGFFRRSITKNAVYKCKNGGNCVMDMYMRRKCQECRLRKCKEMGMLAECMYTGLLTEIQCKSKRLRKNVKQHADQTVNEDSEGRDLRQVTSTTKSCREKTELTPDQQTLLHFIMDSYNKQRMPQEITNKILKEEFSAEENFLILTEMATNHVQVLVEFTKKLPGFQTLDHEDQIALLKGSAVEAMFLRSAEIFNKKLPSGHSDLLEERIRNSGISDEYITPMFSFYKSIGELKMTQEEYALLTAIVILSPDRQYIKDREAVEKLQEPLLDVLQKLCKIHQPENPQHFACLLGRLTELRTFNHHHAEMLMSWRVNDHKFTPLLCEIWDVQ
Chain of human Peroxisome Proliferator-activated Receptor delta (PPARd), PPARD (gene 5467) (Q03181 whole entry, looked up, the tested form may be a part): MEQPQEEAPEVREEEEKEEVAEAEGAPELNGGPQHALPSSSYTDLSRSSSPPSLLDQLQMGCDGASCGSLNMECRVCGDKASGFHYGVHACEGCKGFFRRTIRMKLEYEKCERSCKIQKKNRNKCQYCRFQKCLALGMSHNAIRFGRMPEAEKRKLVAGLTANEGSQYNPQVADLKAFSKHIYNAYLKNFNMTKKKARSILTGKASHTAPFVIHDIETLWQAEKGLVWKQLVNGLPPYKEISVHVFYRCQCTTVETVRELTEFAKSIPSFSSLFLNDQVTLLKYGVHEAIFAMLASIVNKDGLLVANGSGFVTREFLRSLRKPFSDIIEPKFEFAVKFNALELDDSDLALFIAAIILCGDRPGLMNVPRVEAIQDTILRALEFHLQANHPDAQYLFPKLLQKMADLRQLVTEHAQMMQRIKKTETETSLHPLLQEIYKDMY
Chain of Nuclear receptor subfamily 4 group A member 2 (Homo sapiens) (P43354 whole entry, looked up, the tested form may be a part): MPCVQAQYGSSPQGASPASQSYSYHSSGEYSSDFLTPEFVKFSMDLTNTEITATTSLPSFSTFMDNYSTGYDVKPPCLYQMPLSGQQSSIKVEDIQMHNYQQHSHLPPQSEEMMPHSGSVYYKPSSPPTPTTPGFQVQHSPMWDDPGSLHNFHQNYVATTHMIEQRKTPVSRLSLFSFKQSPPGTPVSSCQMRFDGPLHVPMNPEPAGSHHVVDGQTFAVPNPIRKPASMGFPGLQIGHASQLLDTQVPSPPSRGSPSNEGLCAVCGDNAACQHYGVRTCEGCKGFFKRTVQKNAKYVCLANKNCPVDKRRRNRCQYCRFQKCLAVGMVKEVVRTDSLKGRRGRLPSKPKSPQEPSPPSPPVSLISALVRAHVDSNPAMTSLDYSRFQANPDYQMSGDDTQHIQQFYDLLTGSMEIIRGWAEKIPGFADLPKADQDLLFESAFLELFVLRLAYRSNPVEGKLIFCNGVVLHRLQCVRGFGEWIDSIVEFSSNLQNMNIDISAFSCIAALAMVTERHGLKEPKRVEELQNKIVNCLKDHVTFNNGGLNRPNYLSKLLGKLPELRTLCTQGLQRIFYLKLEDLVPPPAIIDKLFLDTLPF

CNC(=N[N+](=O)[O-])NCC1CCOC1 (stereo unspecified)
inactive: [1] | [2] | [3] | [4] | [5]

Oc1cc(Cl)ccc1Cl
inactive: [2] | [3] | [6] | [7] | [8] | [9] | [10] | [11] | [5] | [12]

O=c1[nH]c(Cl)c(Cl)cc1Cl
inactive: [1] | [13] | [2] | [14] | [6] | [7] | [4] | [15] | [16] | [10] | [11] | [5] | [12]

CC(C)c1ccc(O)cc1
inactive: [13] | [14] | [6] | [7] | [16] | [8] | [9] | [12]

Nc1ccc(Cl)c(Cl)c1
inactive: [14] | [6] | [4] | [15] | [16] | [8] | [9] | [17] | [10] | [11] | [5]

CCN(CC)C(=S)S
inactive: [14] | [18] | [7] | [4] | [15]

O=[N+]([O-])c1cc([N+](=O)[O-])c2ccccc2c1
inactive: [19] | [14] | [18] | [6] | [15] | [16] | [17] | [10] | [11] | [5] | [12]

Nc1ccccc1C(=O)Oc1ccc2ccccc2c1
inactive: [2] | [19] | [18] | [15] | [16] | [10] | [11] | [5] | [12]
active: [1] 26.1 µM | [17] 85.3 µM | [20] 24.4 µM

N#Cc1cccc(C#N)c1
inactive: [2] | [3] | [19] | [6] | [17] | [10] | [11] | [12] | [20]

CCC(C)c1cc(C(C)(C)C)cc(-n2nc3ccccc3n2)c1O (stereo unspecified)
inactive: [1] | [2] | [18] | [4] | [15] | [16]

CC(=O)/C=C/c1ccccc1
active: [6] 38.8 µM | [20] 85.1 µM
inactive: [13] | [14] | [18] | [7] | [16]

C=CC(=O)OCC(CC)CCCC (stereo unspecified)
inactive: [2] | [3] | [14] | [18] | [6] | [7] | [4] | [16] | [8] | [9] | [17] | [10] | [11] | [5] | [12] | [20]

Clc1ccc(-c2ccccc2)cc1
inactive: [1] | [13] | [2] | [3] | [18] | [7] | [16] | [20]
